Experimental data: PubChem BioAssay AID602358 (National Center for Advancing Translational Sciences (NCATS), 2012)
Records with an inconclusive call do not appear. Active and inactive are the calls of the source. Calls come from the whole dose curve; as a rule, active = well fitted inhibition curve with a large enough effect; inconclusive = small, poorly fitted or top-dose-only effect; inactive = flat fitted curve, though single readings scatter.

These compounds were tested against Luciferin 4-monooxygenase (Photinus pyralis) (UniProt P08659) (assay: FLuc inhibitory activity for the follow-up compounds in a biochemical assay with Km concentrations of substrate and 500microM CoASH). Details: purified FLuc, Km substrates + 500 uM CoASH, luminescence; series mostly up to 57.5 µM.
Sequence of Luciferin 4-monooxygenase (Photinus pyralis) (P08659 whole entry, looked up): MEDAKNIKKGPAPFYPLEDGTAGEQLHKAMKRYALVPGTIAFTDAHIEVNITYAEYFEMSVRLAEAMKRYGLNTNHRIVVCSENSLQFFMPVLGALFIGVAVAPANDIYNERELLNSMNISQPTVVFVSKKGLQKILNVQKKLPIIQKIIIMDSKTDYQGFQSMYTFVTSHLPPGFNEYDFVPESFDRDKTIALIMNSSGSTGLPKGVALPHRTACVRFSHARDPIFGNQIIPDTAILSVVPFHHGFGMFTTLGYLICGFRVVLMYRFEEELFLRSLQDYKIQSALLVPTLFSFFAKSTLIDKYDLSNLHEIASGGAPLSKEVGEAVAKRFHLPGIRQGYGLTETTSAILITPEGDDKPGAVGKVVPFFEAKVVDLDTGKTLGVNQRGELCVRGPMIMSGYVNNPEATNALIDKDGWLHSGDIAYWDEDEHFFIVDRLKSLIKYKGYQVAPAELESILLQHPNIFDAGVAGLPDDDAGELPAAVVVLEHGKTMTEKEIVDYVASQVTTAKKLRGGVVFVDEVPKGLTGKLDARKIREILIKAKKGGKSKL
Source text: NCGC Assay Overview: Firefly (Photinus pyralis) luciferase is one of the most commonly used transcriptional reporters. It is considered one of the more dynamically responsive reporters - that is, responsive to changes in reporter transcription - as it requires no post-translational modifications and is enzymatically active directly after protein synthesis (Wood, 1998). With no endogenous expression in mammalian cells and without the requirement of external excitation, it offers very little background signal, thus generally providing excellent signal to background for most assays. Previous profiling work to determine the prevalence of compounds that affect FLuc enzymatic activity (PubChem AID 411) identified that ~3% of the MLSMR library (then at ~72K) inhibited FLuc. […] Of the compounds identified in this profile that inhibited FLuc, 151 compounds were selected for further analysis, in an effort to better understand their mode of inhibiting FLuc. The assay described here was to determine the activity of the compounds in an FLuc assay that contained KM concentrations of substrates and 500uM CoASH.
NCGC Assay Protocol Summary: Reagents: 50mM Tris acetate, pH 7.5; 10mM Mg acetate; 10uM D-luciferin (Sigma #L9504); 10uM ATP; 0.01% Tween-20; 0.05% BSA; 10nM P. pyralis luciferase (Sigma #L9506); 500 uM CoASH Control compounds used were two known firefly luciferase inhibitors (3-(5-(3-chlorophenyl)-1,2,4-oxadiazol-3-yl)benzoic acid and 5-(2-fluorophenyl)-3-phenyl-1,2,4-oxadiazole), and DMSO. Three microliters containing firefly luciferase substrates in buffer (final concentrations: 50mM Tris acetate, pH 7.5, 10mM Mg acetate, 0.01% Tween-20, 0.05% BSA, 10uM D-luciferin, 10uM ATP, and 500 uM CoASH) are dispensed into each well of a Greiner white, solid-bottom 1536-well format plate using a flying reagent dispenser (FRD). These assay plates were then treated with 23nL of compound or DMSO using a Kalypsys pin tool, which allows for delivery of a 12-point intraplate titration of each compound to the assay plate (quantitative HTS), with a final compound concentrations ranging from approximately ~60uM to 0.3nM. One microliter of firefly luciferase in 500mM Tris-acetate buffer was then delivered by FRD to each well for a final enzyme concentration of 10nM. Luciferase activity was then measured using a ViewLux CCD imager (PerkinElmer), with an average exposure time of 2-30 seconds (2X binning, medium/high gain).
In the case of CCOc1ccc2nc(NC(=O)c3ccccn3)sc2c1, the Potency is reported as 0.163 µM (active). In the case of CC(=O)Nc1cccc(C(=O)Nc2ccccc2C(=O)O)c1, the Potency is reported as 20.6 µM (active). CN=c1scc(-c2ccccc2F)n1/N=C/c1ccc[nH]1 was tested, and the Potency was 0.0163 µM (active). In the case of COc1ccc2nc(NC(=O)c3nc(S(=O)(=O)Cc4ccc(C)cc4)ncc3Cl)sc2c1, the Potency is reported as 2.06 µM (active). With Nc1ccccc1C(=O)Nc1cccc(C(=O)O)c1 the Potency was 18.3 µM (active). With Cc1c(NC(=O)c2cc(-n3cnnc3)ccc2Cl)cccc1-c1nc2ccccc2s1 the Potency was 0.231 µM (active). For CC(C)C(=O)Nc1cccc(C(=O)Nc2ccccc2C(=O)O)c1, the Potency was 7.3 µM (active). For COc1ccccc1C(=O)Nc1ccc(C(=O)Nc2ccccc2C(=O)O)cc1, the Potency was 20.6 µM (active). For O=C(Cc1ccc(Cl)cc1)Nc1cccc(C(=O)Nc2ccccc2C(=O)O)c1, the Potency was 25.9 µM (active). For O=C(Nc1cccc(-c2nc3ccccc3s2)c1)C1=COCCO1, the Potency was 7.3 µM (active). In the case of O=C(Nc1ccccc1C(=O)O)c1cccc(NC(=O)c2ccccc2Cl)c1, the Potency is reported as 14.6 µM (active). In the case of O=C(Nc1cccc(-c2nc3ccccc3s2)c1)c1cc(-n2cnnc2)ccc1Cl, the Potency is reported as 3.66 µM (active). In the case of Cc1c(C)c2ccc(OCC(=O)Nc3ccccn3)c(C)c2oc1=O, the Potency is reported as 0.0041 µM (active). With O=C(O)c1ccc(NC(=O)c2ccccc2NC(=O)c2ccccc2Br)cc1 the Potency was 16.3 µM (active). With O=C(Nc1ccccc1-c1nc2ccccc2s1)c1ccc(Br)o1 the Potency was “inactive”. Nc1ccccc1-c1nc2ccccc2s1 was tested, and the Potency was 3.26 µM (active). Cc1ccc2nc(-c3ccc(N)cc3)sc2c1 was tested, and the Potency was 0.0326 µM (active). In the case of O=C(Nc1ccccc1C(=O)Nc1ccccc1C(=O)O)c1ccccc1, the Potency is reported as 10.3 µM (active). For Cc1c(NC(=O)c2cccs2)cccc1-c1nc2ccccc2s1, the Potency was 3.26 µM (active). For COc1cc(OC)cc(C(=O)Nc2ccccc2-c2nc3ccccc3s2)c1, the Potency was “inactive”. In the case of Cc1ccc(S(=O)(=O)N2CCN(C(=O)c3ccccc3-c3nc4ccccc4s3)CC2)c(C)c1, the Potency is reported as “inactive”. With O=C(Nc1ccccc1C(=O)O)c1ccc(NC(=O)C2CCCCC2)cc1 the Potency was 5.17 µM (active). O=C(Nc1ccccc1C(=O)O)c1cccc(NC(=O)c2ccc(Br)o2)c1 was tested, and the Potency was 10.3 µM (active). For O=C(Nc1ccccc1C(=O)O)c1cccc(NC(=O)c2ccccc2Br)c1, the Potency was 14.6 µM (active). O=C(O)c1cccc(NC(=O)c2cccc(NC(=O)C3CCCO3)c2)c1 (stereo not given) was tested, and the Potency was 18.3 µM (active). In the case of COc1ccc2nc(NC(=O)CCc3ccc(OC)c(OC)c3)sc2c1, the Potency is reported as “inactive”. For COc1ccc2nc(NC(=O)c3ccc(S(=O)(=O)N4CCCC(C)C4)cc3)sc2c1 (stereo not given), the Potency was “inactive”. O=C(O)c1cccc(NC(=O)c2ccccc2NC(=O)c2ccccc2F)c1 was tested, and the Potency was 18.3 µM (active). With c1ccc2sc(-c3ccc4c(c3)OCO4)nc2c1 the Potency was 0.103 µM (active). With Cc1ccc(C(=O)O/N=C(\N)c2ccccn2)c(Cl)c1 the Potency was 0.0046 µM (active). O=C(Nc1ccccc1C(=O)O)c1cc(S(=O)(=O)NCc2ccccc2)ccc1Cl was tested, and the Potency was “inactive”. With Cc1c(NC(=O)C(C)(C)C)cccc1-c1nc2ccccc2s1 the Potency was 1.46 µM (active). With O=C(O)c1ccc(NC(=O)c2cc(S(=O)(=O)N3CCCCC3)c(Cl)cc2Cl)cc1 the Potency was “inactive”. With Cc1ccc(C(=O)Nc2cccc(C(=O)O)c2)cc1S(=O)(=O)N1CCOCC1 the Potency was 20.6 µM (active). With Cc1cccc(NS(=O)(=O)c2cccc(C(=O)Nc3cccc(C(=O)O)c3)c2)c1 the Potency was “inactive”. In the case of O=C(Nc1ccccc1C(=O)O)c1ccc(NC(=O)C2CCCO2)cc1 (stereo not given), the Potency is reported as 5.8 µM (active). With O=C(O)c1ccc(NC(=O)c2ccccc2NC(=O)c2ccccc2Cl)cc1 the Potency was 16.3 µM (active). With O=C(Nc1ccccc1C(=O)O)c1ccc(NC(=O)C2CC2)cc1 the Potency was 0.73 µM (active). For CCOc1ccc(C(=O)Nc2cccc(C(=O)O)c2)cc1Cl, the Potency was 0.919 µM (active). With CCn1c(C)nc2cc(-c3nc4n(n3)Cc3ccccc3-4)ccc21 the Potency was 0.0146 µM (active).
